Test results: the supplement of paper PMC12669032

What was measured:
Assay in all cases: growth AUC relative to DMSO control (median of replicates) (fraction); higher = more growth (less inhibition), active = hit call of the paper
Conditions in all cases: 20 µM; 24 h;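 active = AUC reduced over 20% with Padj below 0.05 in at least 2 of 3 replicates; inactive = otherwise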
Akkermansia muciniphila = system: Akkermansia muciniphila
Method in brief: (§1)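 Gut bacterial monocultures were grown anaerobically at 37 °C in mGAM, starting at OD600 0.05, with 20 µM compound (1% DMSO) in round-bottom 96-well plates under pierced gas-permeable seals. OD600 was read hourly for 24 h. Area under the growth curve (minimum OD set to 0) was normalised to the plate median of DMSO controls, or to row and column medians on the industrial chemical plate. The value is the median of three biological replicates grown on separate days.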

Bacteroides caccae = system: Bacteroides caccae
Method in brief: as §1

Bacteroides clarus = system: Bacteroides clarus
Method in brief: as §1

Bacteroides dorei = system: Bacteroides dorei
Method in brief: as §1

Bacteroides stercoris = system: Bacteroides stercoris
Method in brief: as §1

[1] = system: Bacteroides thetaiotaomicron
Method in brief: as §1

Bacteroides uniformis = system: Bacteroides uniformis
Method in brief: as §1

[2] = system: Bifidobacterium longum subsp. longum
Method in brief: as §1

Clostridium difficile = system: Clostridium difficile
Method in brief: as §1

Collinsella aerofaciens = system: Collinsella aerofaciens
Method in brief: as §1

Coprococcus comes = system: Coprococcus comes
Method in brief: as §1

Escherichia coli ED1a = system: Escherichia coli ED1a
Method in brief: as §1

Escherichia coli IAI1 = system: Escherichia coli IAI1
Method in brief: as §1

Eubacterium rectale = system: Eubacterium rectale
Method in brief: as §1

[3] = system: Fusobacterium nucleatum subsp. animalis
Method in brief: as §1

Lactobacillus gasseri = system: Lactobacillus gasseri
Method in brief: as §1

Lactobacillus paracasei = system: Lactobacillus paracasei
Method in brief: as §1

Odoribacter splanchnicus = system: Odoribacter splanchnicus
Method in brief: as §1

[4] = system: Parabacteroides distasonis
Method in brief: as §1

Parabacteroides merdae = system: Parabacteroides merdae
Method in brief: as §1

Measured: growth AUC

C/C(=N/Nc1nc(C)cc(C)n1)c1ccccc1C
active: Eubacterium rectale 0.495
inactive: Akkermansia muciniphila 1.24 | Bacteroides caccae 1.01 | Bacteroides clarus 1.06 | Bacteroides dorei 1 | Bacteroides stercoris 1.1 | [1] 0.963 | Bacteroides uniformis 1.03 | [2] 1.01 | Clostridium difficile 0.99 | Collinsella aerofaciens 0.979 | Coprococcus comes 0.957 | Escherichia coli ED1a 1.02 | Escherichia coli IAI1 1.04 | [3] 1.16 | Lactobacillus gasseri 0.994 | Lactobacillus paracasei 1.1 | Odoribacter splanchnicus 0.666 | [4] 1.07 | Parabacteroides merdae 1.07

NC(=S)c1c(Cl)cccc1Cl
inactive: Akkermansia muciniphila 0.917 | Bacteroides caccae 0.943 | Bacteroides clarus 0.97 | Bacteroides dorei 0.935 | Bacteroides stercoris 1.01 | [1] 1.03 | Bacteroides uniformis 0.972 | [2] 1.05 | Clostridium difficile 1.02 | Collinsella aerofaciens 0.962 | Coprococcus comes 1.01 | Escherichia coli ED1a 0.994 | Escherichia coli IAI1 0.979 | Eubacterium rectale 1.22 | [3] 0.822 | Lactobacillus gasseri 0.884 | Lactobacillus paracasei 0.953 | Odoribacter splanchnicus 0.985 | [4] 0.965 | Parabacteroides merdae 0.887

CC(C)(C)c1cc([N+](=O)[O-])cc([N+](=O)[O-])c1O
active: Bacteroides clarus 0.742
inactive: Akkermansia muciniphila 0.623 | Bacteroides caccae 0.973 | Bacteroides dorei 0.931 | Bacteroides stercoris 1.03 | [1] 0.837 | Bacteroides uniformis 0.876 | [2] 0.964 | Clostridium difficile 0.885 | Collinsella aerofaciens 0.96 | Coprococcus comes 0.859 | Escherichia coli ED1a 0.93 | Escherichia coli IAI1 0.923 | Eubacterium rectale 0.908 | [3] 0.638 | Lactobacillus gasseri 0.852 | Lactobacillus paracasei 0.859 | Odoribacter splanchnicus 0.722 | [4] 0.83 | Parabacteroides merdae 0.942

CC1(C)C(/C=C(\Cl)c2ccc(Cl)cc2)C1C(=O)OC(C#N)c1ccc(F)c(Oc2ccccc2)c1 (stereo not given)
inactive: Akkermansia muciniphila 0.965 | Bacteroides caccae 0.993 | Bacteroides clarus 0.985 | Bacteroides dorei 1.04 | Bacteroides stercoris 1 | [1] 1 | Bacteroides uniformis 0.99 | [2] 0.94 | Clostridium difficile 1.09 | Collinsella aerofaciens 1.04 | Coprococcus comes 0.968 | Escherichia coli ED1a 0.986 | Escherichia coli IAI1 1.01 | Eubacterium rectale 0.864 | [3] 1.02 | Lactobacillus gasseri 1.04 | Lactobacillus paracasei 0.913 | Odoribacter splanchnicus 1.03 | [4] 1 | Parabacteroides merdae 1

O=C(NC(=O)c1c(F)cccc1F)Nc1ccc(OC(F)(F)C(F)OC(F)(F)F)c(Cl)c1 (stereo not given)
inactive: Akkermansia muciniphila 0.979 | Bacteroides caccae 0.991 | Bacteroides clarus 1.01 | Bacteroides dorei 1.03 | Bacteroides stercoris 0.982 | [1] 0.974 | Bacteroides uniformis 0.997 | [2] 1 | Clostridium difficile 0.985 | Collinsella aerofaciens 0.971 | Coprococcus comes 1 | Escherichia coli ED1a 1.05 | Escherichia coli IAI1 1 | Eubacterium rectale 0.99 | [3] 0.986 | Lactobacillus gasseri 1.49 | Lactobacillus paracasei 0.958 | Odoribacter splanchnicus 0.983 | [4] 1.02 | Parabacteroides merdae 0.997

Cc1c(F)c(F)c(COC(=O)[C@@H]2[C@H](/C=C(\Cl)C(F)(F)F)C2(C)C)c(F)c1F (mixture of isomers)
inactive: Akkermansia muciniphila 0.937 | Bacteroides caccae 0.943 | Bacteroides clarus 0.993 | Bacteroides dorei 0.935 | Bacteroides stercoris 0.981 | [1] 0.989 | Bacteroides uniformis 1.01 | [2] 0.997 | Clostridium difficile 1 | Collinsella aerofaciens 0.976 | Coprococcus comes 0.956 | Escherichia coli ED1a 1 | Escherichia coli IAI1 0.993 | Eubacterium rectale 1.01 | [3] 1 | Lactobacillus gasseri 0.897 | Lactobacillus paracasei 0.956 | Odoribacter splanchnicus 1.04 | [4] 0.976 | Parabacteroides merdae 0.994

O=C(O)C1(O)c2ccccc2-c2ccc(Cl)cc21 (stereo not given)
inactive: Akkermansia muciniphila 0.865 | Bacteroides caccae 0.979 | Bacteroides clarus 0.935 | Bacteroides dorei 1.08 | Bacteroides stercoris 1.04 | [1] 0.958 | Bacteroides uniformis 0.984 | [2] 0.936 | Clostridium difficile 0.993 | Collinsella aerofaciens 1.03 | Coprococcus comes 0.972 | Escherichia coli ED1a 0.998 | Escherichia coli IAI1 0.975 | Eubacterium rectale 0.947 | [3] 0.982 | Lactobacillus gasseri 1.05 | Lactobacillus paracasei 0.997 | Odoribacter splanchnicus 1.01 | [4] 0.979 | Parabacteroides merdae 0.987

CC1(C)[C@H](/C=C(\Cl)C(F)(F)F)[C@@H]1C(=O)O[C@@H](C#N)c1cccc(Oc2ccccc2)c1
inactive: Akkermansia muciniphila 1.14 | Bacteroides caccae 0.983 | Bacteroides clarus 0.994 | Bacteroides dorei 0.972 | Bacteroides stercoris 0.971 | [1] 0.997 | Bacteroides uniformis 0.984 | [2] 0.963 | Clostridium difficile 0.988 | Collinsella aerofaciens 0.932 | Coprococcus comes 0.959 | Escherichia coli ED1a 1 | Escherichia coli IAI1 0.992 | Eubacterium rectale 0.961 | [3] 0.953 | Lactobacillus gasseri 0.853 | Lactobacillus paracasei 0.996 | Odoribacter splanchnicus 1 | [4] 0.985 | Parabacteroides merdae 0.957

CCOC(=O)/C=C(C)/C=C/C[C@@H](C)CCCC(C)C
inactive: Akkermansia muciniphila 0.915 | Bacteroides caccae 0.985 | Bacteroides clarus 1.03 | Bacteroides dorei 1.01 | Bacteroides stercoris 1.12 | [1] 0.986 | Bacteroides uniformis 0.984 | [2] 0.949 | Clostridium difficile 1.06 | Collinsella aerofaciens 0.982 | Coprococcus comes 0.979 | Escherichia coli ED1a 1 | Escherichia coli IAI1 0.997 | Eubacterium rectale 1.03 | [3] 1.15 | Lactobacillus gasseri 1.13 | Lactobacillus paracasei 1.01 | Odoribacter splanchnicus 0.954 | [4] 1.02 | Parabacteroides merdae 0.989

CCNc1nc(Cl)nc(NCC)n1
inactive: Akkermansia muciniphila 0.894 | Bacteroides caccae 1 | Bacteroides clarus 1.01 | Bacteroides dorei 1.02 | Bacteroides stercoris 1.02 | [1] 1.01 | Bacteroides uniformis 1.01 | [2] 1.05 | Clostridium difficile 1.01 | Collinsella aerofaciens 1.04 | Coprococcus comes 1.01 | Escherichia coli ED1a 1.05 | Escherichia coli IAI1 1.03 | Eubacterium rectale 0.961 | [3] 0.977 | Lactobacillus gasseri 1.09 | Lactobacillus paracasei 1 | Odoribacter splanchnicus 0.998 | [4] 1.01 | Parabacteroides merdae 1.01

O=C(Nc1ccccc1)Nc1ccnc(Cl)c1
active: Escherichia coli IAI1 0.788 | [4] 0.677
inactive: Akkermansia muciniphila 0.926 | Bacteroides caccae 0.9 | Bacteroides clarus 0.949 | Bacteroides dorei 0.977 | Bacteroides stercoris 0.926 | [1] 0.94 | Bacteroides uniformis 0.886 | [2] 0.959 | Clostridium difficile 0.941 | Collinsella aerofaciens 1.01 | Coprococcus comes 1.03 | Escherichia coli ED1a 0.942 | Eubacterium rectale 0.803 | [3] 1.1 | Lactobacillus gasseri 0.858 | Lactobacillus paracasei 0.971 | Odoribacter splanchnicus 0.912 | Parabacteroides merdae 0.888

CCc1cc(C)cc(CC)c1-c1c(OC(=O)C(C)(C)C)n2n(c1=O)CCOCC2
inactive: Akkermansia muciniphila 1.01 | Bacteroides caccae 0.906 | Bacteroides clarus 1 | Bacteroides dorei 0.992 | Bacteroides stercoris 1.22 | [1] 1.01 | Bacteroides uniformis 1 | [2] 0.952 | Clostridium difficile 0.944 | Collinsella aerofaciens 1 | Coprococcus comes 0.964 | Escherichia coli ED1a 0.99 | Escherichia coli IAI1 0.976 | Eubacterium rectale 1.14 | [3] 1.1 | Lactobacillus gasseri 0.845 | Lactobacillus paracasei 1.03 | Odoribacter splanchnicus 1.03 | [4] 0.851 | Parabacteroides merdae 1.01

O=c1oc2ccccc2c(O)c1C(CC(O)c1ccc(-c2ccc(Br)cc2)cc1)c1ccccc1 (stereo not given)
active: Bacteroides caccae 0.438 | Bacteroides clarus 0.279 | Bacteroides dorei 0.563 | Bacteroides stercoris 0.00869 | [1] 0.733 | Bacteroides uniformis 0.703 | [2] 0.747 | Clostridium difficile 0.327 | Odoribacter splanchnicus 0.167 | [4] 0.516 | Parabacteroides merdae 0.25
inactive: Akkermansia muciniphila 1 | Collinsella aerofaciens 0.941 | Coprococcus comes 0.923 | Escherichia coli ED1a 1 | Escherichia coli IAI1 0.97 | Eubacterium rectale 0.883 | [3] 0.936 | Lactobacillus gasseri 0.801 | Lactobacillus paracasei 0.838

O=c1[nH]c2c(c(=O)n1C1CCCCC1)CCC2
inactive: Akkermansia muciniphila 0.895 | Bacteroides caccae 1.01 | Bacteroides clarus 0.944 | Bacteroides dorei 0.957 | Bacteroides stercoris 0.925 | [1] 0.978 | Bacteroides uniformis 0.972 | [2] 0.963 | Clostridium difficile 0.972 | Collinsella aerofaciens 0.95 | Coprococcus comes 0.945 | Escherichia coli ED1a 0.99 | Escherichia coli IAI1 0.987 | Eubacterium rectale 0.899 | [3] 0.834 | Lactobacillus gasseri 0.923 | Lactobacillus paracasei 1.02 | Odoribacter splanchnicus 0.98 | [4] 0.999 | Parabacteroides merdae 0.973

CC1CNC(=S)N1 (stereo not given)
inactive: Akkermansia muciniphila 1 | Bacteroides caccae 1.03 | Bacteroides clarus 1.03 | Bacteroides dorei 1.04 | Bacteroides stercoris 1.09 | [1] 1 | Bacteroides uniformis 1 | [2] 1.01 | Clostridium difficile 1.06 | Collinsella aerofaciens 1.04 | Coprococcus comes 1.03 | Escherichia coli ED1a 1.01 | Escherichia coli IAI1 1.06 | Eubacterium rectale 1.06 | [3] 1.05 | Lactobacillus gasseri 0.989 | Lactobacillus paracasei 1.06 | Odoribacter splanchnicus 1.02 | [4] 0.983 | Parabacteroides merdae 1.02

COP(=O)(OC)O/C(=C\Cl)c1ccc(Cl)cc1Cl
inactive: Akkermansia muciniphila 1.11 | Bacteroides caccae 0.975 | Bacteroides clarus 1.02 | Bacteroides dorei 1.03 | Bacteroides stercoris 1.02 | [1] 0.969 | Bacteroides uniformis 1.01 | [2] 1.02 | Clostridium difficile 0.97 | Collinsella aerofaciens 0.997 | Coprococcus comes 1.06 | Escherichia coli ED1a 1.01 | Escherichia coli IAI1 1 | Eubacterium rectale 1.09 | [3] 1.09 | Lactobacillus gasseri 0.97 | Lactobacillus paracasei 1.02 | Odoribacter splanchnicus 1.02 | [4] 0.957 | Parabacteroides merdae 1.01
